These results are taken from PubChem BioAssay.

Active and inactive are the calls of the source.

Assay [1] deals with Albumin (Bos taurus) (UniProt P02769). The assay is described as follows: bovine serum albumin binders on microarray, profiling panel, artefact control for SMM control protein annotation, biochemical, small-molecule microarray, Alexa647 label, 635/667 nm fluorescence (AID 1118).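 Note: score merges 667 nm emission intensity and signal-to-noise per printed compound spot.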 Particulars: BSA-A647 binding, fluorescence 635 nm, higher = more signal.
Assay [2] can be described thus: small-molecule microarray binders of probe aXIP, primary screen, biochemical, NeuroSMM set, 635/667 nm fluorescence (AID 1119).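 Note: probe is the protein aXip251-270 applied at 1 µg/mL to compound-printed slides; binding of probe to printed compounds measured as 667 nm fluorescence plus signal to noise.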 Conditions: higher = more signal, called active from +8 up or from −8 down.
Assay [3] can be described thus: small-molecule binders of probe aNOTCH3, primary screen, biochemical, small-molecule microarray, 635/667 nm fluorescence (AID 1120).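 Note: probe is a biotin-tagged antibody raised against NOTCH3 rather than NOTCH3 protein; score merges spot fluorescence near 667 nm with spot signal to noise.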 Particulars: higher = more signal.
Assay [4] can be described thus: small-molecule binders of probe aNOTCH2, primary screen, biochemical, small-molecule microarray, 635/667 nm fluorescence (AID 1121).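 Note: score merges feature fluorescence read at 667 nm with its signal to noise.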 Particulars: higher = more signal.
Assay [5] addresses Carbonic anhydrase 2 (Homo sapiens) (UniProt P00918). The assay is described as follows: CAII small-molecule binders, profiling panel, biochemical, small-molecule microarray, Alexa647-labelled CAII (AID 1122). Conditions: CAII-A647 binding fluorescence, higher = more signal.
The nature of assay [6]: COS7 lysate on small-molecule microarray, probe aHis, 635 nm (AID 1123).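 Note: z-score combines 667nm fluorescence intensity with signal-to-noise per printed compound spot.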 Particulars: COS7 cell lysate, fluorescence, higher = more signal.
A short description of assay [7]: compound binding in COS7 lysate, probe aLAP1, primary screen, cell lysate, small-molecule microarray (AID 1124).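 Note: lysate comes from COS7 cells expressing LAP1 and is applied at 0.3 µg/mL; score merges spot fluorescence near 667 nm with signal-to-noise over triplicate slides.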 Particulars: probe aLAP1, fluorescence, higher = more signal.
Assay [8] deals with Sam68 (KHDRBS1). As to the kind of experiment: Sam68 small-molecule binders, primary screen, biochemical, small-molecule microarray, 635 nm fluorescence (AID 1125).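 Note: score merges 667 nm channel intensity with signal to noise over triplicate slides.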 Conditions: small-molecule microarray binding, higher = more signal.
Assay [9] concerns Chordin-like protein 2 (CHRDL2). The assay is described as follows: CHRDL2 small-molecule binders, primary screen, biochemical, small-molecule microarray, 635 nm fluorescence (AID 1126).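 Note: printed compound slides probed with Chrdl2 protein at 4 µg/mL for 1 h at 4 C; score merges 667 nm emission intensity with signal to noise over three replicate slides.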 Particulars: small-molecule microarray binding, fluorescence 635 nm; higher = more signal.
In assay [10] the target is Concanavalin-A (Canavalia ensiformis) (UniProt P02866). The assay is described as follows: ConA small-molecule binders, primary screen, artefact control for SMM control protein annotation, biochemical, small-molecule microarray, Alexa647 label, 635 nm (AID 1127).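 Note: z combines 667 nm emission intensity with signal-to-noise across three replicate slides.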 Conditions: ConA-A647 binding fluorescence, higher = more signal.
A short description of assay [11]: anti-His antibody binders, primary screen, artefact control for SMM control protein annotation, biochemical, small-molecule microarray, 635 nm fluorescence (AID 1128).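 Note: score merges feature fluorescence with signal-to-noise for each printed compound spot.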 Conditions: anti-His Alexa647 antibody binding, higher = more signal.
In assay [12] the test system is Human papillomavirus type 1a E7 protein (residues 1-88). As to the kind of experiment: HPV1a E7 small-molecule binders, primary screen, biochemical, small-molecule microarray, residues 1-88, 635 nm (AID 1129). Particulars: small-molecule microarray binding, fluorescence 635 nm; higher = more signal.
The target of assay [13] is Focal adhesion kinase 1 (Homo sapiens) (UniProt Q05397). The assay is described as follows: small-molecule microarray binders of FAK, primary screen, biochemical, 635/667 nm fluorescence, BSA, DTT (AID 1130).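 Note: composite of spot emission at 667 nm and signal to noise over triplicate slides.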 Particulars: PTK2 binding, 635 nm fluorescence, higher = more signal.
In assay [14] the test system is Fibrinogen (Alexa647-labelled). The assay is described as follows: fibrinogen binders on compound microarrays, profiling panel, artefact control for SMM control-protein annotation, biochemical, small-molecule microarray, 635/667 nm fluorescence (AID 1131).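 Note: z-score merges 667 nm fluorescence with per-spot signal-to-noise over triplicate slides.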 Particulars: fibrinogen-A647 binding fluorescence, higher = more signal.
In assay [15] the target is Follistatin (Homo sapiens) (UniProt P19883). The assay is described as follows: follistatin binders on small-molecule microarrays, primary screen, biochemical, small-molecule microarray, 635/667 nm fluorescence (AID 1132). Conditions: FST binding, 635 nm fluorescence, higher = more signal.
Assay [16] concerns the target Fibroblast growth factor 2 (Homo sapiens) (UniProt P09038). The assay is described as follows: FGF2 binders on small-molecule microarrays, primary screen, biochemical, small-molecule microarray, 635/667 nm fluorescence (AID 1133). Particulars: small-molecule microarray binding, FGF2, fluorescence 635/667; higher = more signal.
Assay [17] can be described thus: mitochondrial membrane potential change in A549 cells, profiling panel, cell-based, JC-1 fluorescence, basal, 24 h, 100 nL (AID 1138).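 Note: A549 lung adenocarcinoma cells under basal conditions with no added stimulus; test concentration not given here.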 Conditions: higher = more signal.
Assay [18] has as its system Lefty1. As to the kind of experiment: Lefty1 binders on small-molecule microarrays, primary screen, biochemical, small-molecule microarray, 635/667 nm fluorescence (AID 1139). Particulars: small-molecule microarray binding, fluorescence 635/667; higher = more signal.
In assay [19] the test system is wheat germ agglutinin (Triticum aestivum), Alexa647-labelled. As to the kind of experiment: wheat germ agglutinin binders on compound microarrays, profiling panel, artefact control for SMM control-protein annotation, biochemical, small-molecule microarray, 635/667 nm fluorescence (AID 1140).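 Note: score merges 667 nm feature emission with signal to noise over triplicate slides.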 Conditions: WGA-A647 binding, 635 nm fluorescence, higher = more signal.
Assay [20] addresses Luciferin 4-monooxygenase (Photinus pyralis) (UniProt P08659). As to the kind of experiment: firefly luciferase enzyme inhibitors, primary screen, biochemical, luminescence, purified enzyme, 2006 set (AID 1141).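 Note: cell-free assay with purified firefly luciferase at 100 ng per well in PBS; test concentration not given here.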 Conditions: SteadyGlo luminescence, 30 min, higher = more signal, called active from +8 up or from −8 down.

Follistatin (Homo sapiens), sequence (P19883 whole entry, looked up): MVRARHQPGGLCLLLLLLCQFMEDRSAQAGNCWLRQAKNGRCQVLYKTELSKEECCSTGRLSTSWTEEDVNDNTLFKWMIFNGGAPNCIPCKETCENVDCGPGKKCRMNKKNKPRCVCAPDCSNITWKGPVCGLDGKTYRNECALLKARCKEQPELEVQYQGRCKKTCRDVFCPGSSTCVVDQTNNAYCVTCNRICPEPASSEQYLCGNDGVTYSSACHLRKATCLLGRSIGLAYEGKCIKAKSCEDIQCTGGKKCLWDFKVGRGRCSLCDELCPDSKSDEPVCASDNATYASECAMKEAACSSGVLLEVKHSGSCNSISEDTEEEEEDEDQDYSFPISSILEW
Albumin (Bos taurus), sequence (P02769 whole entry, looked up): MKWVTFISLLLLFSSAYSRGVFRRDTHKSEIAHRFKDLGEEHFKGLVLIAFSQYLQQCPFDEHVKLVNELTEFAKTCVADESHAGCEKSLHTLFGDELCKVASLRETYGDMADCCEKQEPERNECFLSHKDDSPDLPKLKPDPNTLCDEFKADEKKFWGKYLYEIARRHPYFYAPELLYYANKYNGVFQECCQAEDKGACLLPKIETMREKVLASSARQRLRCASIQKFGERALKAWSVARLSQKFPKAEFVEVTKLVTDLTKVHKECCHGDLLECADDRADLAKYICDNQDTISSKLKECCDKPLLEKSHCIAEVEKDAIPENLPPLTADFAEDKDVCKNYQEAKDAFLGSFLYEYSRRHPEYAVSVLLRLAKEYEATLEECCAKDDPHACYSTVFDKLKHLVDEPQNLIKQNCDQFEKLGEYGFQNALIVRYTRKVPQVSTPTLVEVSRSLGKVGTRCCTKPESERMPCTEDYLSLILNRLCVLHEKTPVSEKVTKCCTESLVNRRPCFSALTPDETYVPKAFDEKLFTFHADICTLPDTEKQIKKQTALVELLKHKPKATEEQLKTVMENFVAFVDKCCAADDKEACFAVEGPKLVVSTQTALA
Concanavalin-A (Canavalia ensiformis), sequence (P02866 whole entry, looked up): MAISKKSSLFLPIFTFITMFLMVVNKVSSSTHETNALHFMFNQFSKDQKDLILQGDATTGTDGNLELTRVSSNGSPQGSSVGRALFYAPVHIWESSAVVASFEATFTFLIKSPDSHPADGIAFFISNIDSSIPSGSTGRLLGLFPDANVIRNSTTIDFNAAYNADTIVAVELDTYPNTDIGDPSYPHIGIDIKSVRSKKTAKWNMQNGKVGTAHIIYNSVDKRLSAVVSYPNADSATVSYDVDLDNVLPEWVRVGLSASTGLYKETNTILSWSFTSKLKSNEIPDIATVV
Focal adhesion kinase 1 (Homo sapiens), sequence (Q05397 whole entry, looked up): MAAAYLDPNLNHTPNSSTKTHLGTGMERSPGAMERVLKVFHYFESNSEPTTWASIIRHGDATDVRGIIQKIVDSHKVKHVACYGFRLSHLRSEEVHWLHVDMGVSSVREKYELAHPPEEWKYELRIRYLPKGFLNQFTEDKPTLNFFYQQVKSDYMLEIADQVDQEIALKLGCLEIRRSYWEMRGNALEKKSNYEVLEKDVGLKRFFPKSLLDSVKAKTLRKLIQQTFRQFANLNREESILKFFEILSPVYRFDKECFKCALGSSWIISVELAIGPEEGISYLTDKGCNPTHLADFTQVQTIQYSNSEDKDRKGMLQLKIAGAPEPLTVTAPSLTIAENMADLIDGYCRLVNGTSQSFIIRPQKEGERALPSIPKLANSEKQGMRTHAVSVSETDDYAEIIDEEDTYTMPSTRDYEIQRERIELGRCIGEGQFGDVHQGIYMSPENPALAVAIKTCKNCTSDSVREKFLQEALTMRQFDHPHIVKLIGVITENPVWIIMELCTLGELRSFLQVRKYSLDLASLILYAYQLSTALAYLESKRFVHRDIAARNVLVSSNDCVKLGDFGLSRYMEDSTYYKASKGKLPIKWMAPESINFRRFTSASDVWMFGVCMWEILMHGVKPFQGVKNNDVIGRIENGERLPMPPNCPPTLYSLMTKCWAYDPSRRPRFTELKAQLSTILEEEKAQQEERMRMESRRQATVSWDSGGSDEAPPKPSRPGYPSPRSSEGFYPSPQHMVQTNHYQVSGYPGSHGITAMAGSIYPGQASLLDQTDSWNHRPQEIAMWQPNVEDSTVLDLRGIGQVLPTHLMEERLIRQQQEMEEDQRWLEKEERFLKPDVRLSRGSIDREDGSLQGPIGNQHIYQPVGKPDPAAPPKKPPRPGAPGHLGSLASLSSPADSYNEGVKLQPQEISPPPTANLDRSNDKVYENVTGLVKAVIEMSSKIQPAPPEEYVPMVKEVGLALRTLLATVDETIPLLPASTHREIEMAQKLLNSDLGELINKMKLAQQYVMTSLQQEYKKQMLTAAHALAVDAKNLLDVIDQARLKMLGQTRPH
Fibroblast growth factor 2 (Homo sapiens), sequence (P09038 whole entry, looked up): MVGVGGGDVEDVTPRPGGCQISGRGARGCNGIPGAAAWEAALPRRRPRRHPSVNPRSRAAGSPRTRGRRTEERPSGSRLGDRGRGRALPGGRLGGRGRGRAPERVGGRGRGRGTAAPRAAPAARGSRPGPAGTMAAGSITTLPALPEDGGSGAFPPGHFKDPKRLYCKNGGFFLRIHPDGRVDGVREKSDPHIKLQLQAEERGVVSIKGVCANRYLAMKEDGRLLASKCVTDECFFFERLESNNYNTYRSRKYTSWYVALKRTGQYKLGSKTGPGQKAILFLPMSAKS
Luciferin 4-monooxygenase (Photinus pyralis), sequence (P08659 whole entry, looked up): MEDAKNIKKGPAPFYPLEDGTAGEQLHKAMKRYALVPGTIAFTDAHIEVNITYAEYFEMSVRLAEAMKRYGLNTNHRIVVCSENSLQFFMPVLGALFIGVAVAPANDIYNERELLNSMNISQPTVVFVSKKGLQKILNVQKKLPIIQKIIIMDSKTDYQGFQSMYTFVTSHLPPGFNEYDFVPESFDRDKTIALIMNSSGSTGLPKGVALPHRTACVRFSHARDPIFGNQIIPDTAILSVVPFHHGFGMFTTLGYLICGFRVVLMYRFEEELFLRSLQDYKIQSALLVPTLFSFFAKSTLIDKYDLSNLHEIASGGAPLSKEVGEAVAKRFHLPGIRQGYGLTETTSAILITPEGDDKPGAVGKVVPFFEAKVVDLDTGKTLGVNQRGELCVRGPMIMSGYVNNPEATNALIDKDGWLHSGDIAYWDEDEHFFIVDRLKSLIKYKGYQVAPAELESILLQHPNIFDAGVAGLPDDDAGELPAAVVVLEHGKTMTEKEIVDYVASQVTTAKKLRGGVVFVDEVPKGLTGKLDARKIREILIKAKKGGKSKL

As for `CC1CC/C=C\[C@H]2OC34C=CCN(c5ccc6ccccc6c5)C(=O)[C@H]3N(CCO)C(=O)[C@@H]4C2C(=O)O1` (stereo not given in full), the composite z-score in assay [1] was 0.653; in assay [3] it was -0.19; in [4], -0.0903; in assay [5] it was 0.829; in assay [6], 0.275; in assay [7] it was 0.758. For the same compound, the composite z-score in assay [8] was 0.0573; in [9] it was -0.628; in assay [10] it was -1.12; in [11] it was -0.9; in assay [12] it was -0.898; in assay [13], -0.645. Further, the composite z-score is -0.0601 in assay [14]; -0.839 in assay [15]; -0.467 in [16]; -0.708 in assay [18]; 1.03 in [19]. In addition, in assay [2], the composite Z-score was 0.0214 (inactive). Further, the z-score in [17] is -0.245; in assay [20], 0.288 (inactive).
Consider `C=CC[C@]1(C(=O)NCc2ccccc2)N=C(c2ccc(OCCCO)cc2)O[C@H]1c1ccccc1CN=[N+]=[N-]`, for which the composite z-score is 0.183 in [1]; 0.367 in [3]; -0.104 in [4]; 0.563 in assay [5]; 0.935 in [6]; 0.403 in assay [7]. For the same compound, the composite z-score in assay [8] was 1.31; in assay [9] it was -0.329; in [10], 0.79; in assay [11], 1.25; in assay [12], 1.21; in [13] it was 0.112. For the same compound, the composite z-score in assay [14] was determined as 1.02; in assay [15], 1.31; in assay [16] it was 1.09; in assay [18], 0.497; in [19] it was 0.666. Also, the composite Z-score in assay [2] is -0.451 (inactive). In addition, the z-score in assay [17] was 1.22; in assay [20] it was -0.238 (inactive).
As to `C=C(CCCC)/C(=C/C[C@H](OC(=O)c1ccncc1)c1ccc(OCCO)cc1)c1cc(C(=O)OC)ccc1OC`, the composite z-score in assay [1] was -0.0215; in assay [3], 0.167; in [4], -0.14; in assay [5], 0.644; in assay [6] it was 0.774; in [7], 0.354. Also, the composite z-score is 0.59 in [8]; -0.257 in assay [9]; 0.363 in assay [10]; 1.07 in assay [11]; 1.18 in assay [12]; 0.525 in [13]. Also, the composite z-score in assay [14] is 0.438; in assay [15] it was -0.0021; in assay [16], 0.0508; in assay [18], 0.394; in assay [19], 0.704. Further, the composite Z-score in assay [2] was 0.219 (inactive). In addition, the z-score in assay [17] was 0.313; in assay [20], -0.723 (inactive).
For `COC(=O)C(CC#Cc1ccc2c(c1)[C@]1(C(=O)N2)[C@H](c2ccccc2OCCO)N2[C@H](c3ccccc3)[C@H](c3ccccc3)OC(=O)[C@H]2[C@@H]1C(=O)O)C(=O)OC`, the composite z-score was 0.573 in assay [1]; 0.194 in assay [3]; -0.1 in [4]; 0.367 in assay [5]; 1.7 in assay [6]; 0.375 in assay [7]. The composite z-score was 1.3 in assay [8]; 0.132 in [9]; 1.09 in [10]; 1.94 in [11]; 1.16 in assay [12]; 0.411 in [13]. In addition, the composite z-score in assay [14] stood at 0.765; in assay [15], 0.206; in assay [16], 0.36; in assay [18], 0.284; in [19], 0.702. For the same compound, the composite Z-score in assay [2] was 0.0066 (inactive). The z-score in [17] is 0.621; in assay [20] it was -2.37 (inactive).
For `O=c1cccc(-c2ccccc2Cl)o1`, the composite z-score is 0.18 in assay [1]; -0.177 in assay [3]; -0.199 in assay [4]; -0.0836 in [5]; -0.011 in [6]; -0.235 in [7]. For the same compound, the composite z-score in assay [8] is 0.102; in assay [9], 0.0431; in assay [10], -0.415; in [11], 0.0166; in [12], 0.461; in assay [13], 0.678. Besides, the composite z-score in [14] is -0.0231; in assay [15], 0.0968; in assay [16], -0.488; in assay [18] it was 0.0182; in assay [19], -0.0467. The composite Z-score in [2] is 0.0241 (inactive). Further, the values for the z-score in assay [17] and in assay [20] were -0.556 and 0.294 (inactive), respectively.
